Among the data in PubChem BioAssay AID652067 (The Scripps Research Institute Molecular Screening Center, 2013) are activation values, retold here.

The structures appear in SMILES notation. The whole screen tested about 370,000 compounds, of which about 5,400 (1.5%) were called active. The entries come from a sample that favours actives as a whole. Values without a mark were called inactive.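 Rule for the calls: active = activation above the mean of all tested compounds plus 3 SD (cut at about 5.5% in these data); inactive = the rest.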

The assay concerns DAF-12 nuclear receptor (Haemonchus contortus). Nature of the assay: hcDAF-12 driven luciferase reporter activation – cell-based, luminescence, HEK293, lit1-tk-luc reporter, primary screen (AID 652067).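 Note: 100% = response to 3 µM Δ7-dafachronic acid high control.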 The note with it: HEK293 hcDAF-12 lit1-tk-luc reporter, at 6.8 µM, stronger effect = higher value, 0% DMSO, 100% Δ7-dafachronic acid.
Consider `Cc1ccnc(Nc2nc3ccccc3s2)n1`, for which the activation was 9.2% (active).

As to `COC(=O)N1Cc2ccnnc2CC1c1ccccc1Br` (centres undefined), the activation is -2.69%.

With `CCCCOCC1CN(CCCC)S(=O)(=O)c2c(Oc3ccc(F)cc3)cccc2O1` (centres undefined), the activation was -1.09%.

For `O=C(Nc1ccc(Cl)cc1)C1c2cccc[n+]2CC(=O)N1Cc1ccc2c(c1)OCO2` (centres undefined), the activation is 6.69% (active).

For the molecule `Cc1ccc(-c2nc(C3CCCN(S(=O)(=O)c4ccc(Br)s4)C3)no2)cc1` (centres undefined), the activation is -1.74%.

Consider `Cc1ccccc1Nc1nc(N)nc(CSc2nnc3ccccn23)n1`, for which the activation is 0.54%.

In the case of `Cc1ccc(C)c(C(C)NC(=O)C2CCCO2)c1` (centres undefined), the activation is -1.93%.

Regarding `COC(=O)[C@H](C(C)C)N(CCc1cn(Cc2ccccc2)nn1)S(=O)(=O)c1ccc(F)cc1Br`, the activation is -3.41%.

For the molecule `Cc1ccc2cccc(OCCCOc3ccccc3CO)c2n1`, the activation is -0.62%.

Turning to `COc1ccccc1OCC(=O)O/N=C(\N)c1ccccn1`, the activation is 7.16% (active).

In the case of `Cc1ccc(/C=N/NC(=O)c2sccc2OCc2ccc(F)cc2)cc1`, the activation is 0.06%.

Consider `COc1cccc(-c2nnc(SCCOc3ccc4c(C)cc(=O)oc4c3)o2)c1`, for which the activation was 0.05%.

Consider `CCc1ccc(CNC(=O)CCc2nc(-c3cccs3)no2)cc1`, for which the activation was 0.59%.

Turning to `C=CCN(C(=O)[C@@H](CCCC)[C@@H](O)c1ccc(Cl)cc1)c1ccccc1`, the activation was -1.78%.

For `CN(Cc1ccc(C(F)(F)F)cc1)C(=O)[C@H]1O[C@@H](n2cnc3c(N)ncnc32)[C@H](O)[C@@H]1O`, the activation is -3.28%.

For the molecule `Cc1nc2ccc(C(=O)N3CCN(C(=O)C(C)(C)C)CC3)cc2n1C1CCCC1`, the activation was -2.87%.

As to `NS(=O)(=O)c1ccc2nc(NC(=O)CS(=O)(=O)c3ccc(F)cc3)sc2c1`, the activation is 9.74% (active).

On to `O=C1Nc2ccccc2OC1CC(=O)N1CCCCCCC1` (centres undefined), for which the activation is 1.16%.

With `C=CCNc1nc(Nc2ccc(Cl)cc2)nc(OC)n1`, the activation is -0.18%.

Turning to `Nn1c(SCC(=O)N2c3ccccc3Sc3ccccc32)nnc1-c1n[nH]c2c1CCC2`, the activation was -2.66%.

For the molecule `C[C@H]1CN([C@@H](C)CO)C(=O)CCCn2nncc2CO[C@@H]1CN(C)C(=O)Nc1ccc(N2CCN(C)CC2)cc1`, the activation was -1.4%.

Take `C=C1C(C(C)C)N(C)C2=NC(c3ccccc3)CC(=O)N12` (centres undefined): the activation is -1.26%.

`O=C(NCc1cccs1)C1CCCN(S(=O)(=O)c2ccc([N+](=O)[O-])cc2)C1` (centres undefined): the activation was -2.29%.

`CCOC(=O)c1c(C2CC2)csc1NC(=O)CSCc1c(C)noc1C`: the activation is -3.08%.

For `Cc1ccc2cc(/C=N/Nc3ccc(C(=O)O)cc3)c(Cl)nc2c1`, the activation is 10.2% (active).

Regarding `CC(C)CC(=O)N/C(N)=N/c1nc2ccccc2s1`, the activation is 8.5% (active).

In the case of `COC(=O)C1CN(CCc2ccccc2)CCS(=O)(=O)N1Cc1ccc(F)cc1` (centres undefined), the activation was 1.33%.

On to `CCOC(=O)c1ccccc1NC(=O)COC(=O)CCC(=O)N1CCOCC1`, for which the activation was -0.53%.

As to `Cc1ccccc1Nc1nc(N)nc(CSc2ccccc2)n1`, the activation is 6.93% (active).

On to `COC(=O)c1cc2c(N)c(C(=O)c3ccc(Cl)cc3)sc2nc1C(OC)OC`, for which the activation was 0.3%.

Turning to `CC(NCc1ccco1)C(=O)N1CCCCC1` (centres undefined), the activation was 0.18%.

On to `CCC(=O)c1c(CC)c2n3c1=CC[C@H]3CC(Br)C=2` (some centres undefined), for which the activation was -2.16%.

With `O=c1c2ccccc2nc2n1C(CSc1ccc(Cl)cc1)CN2` (centres undefined), the activation is 2.36%.

On to `O=C(CCCOc1ccccc1)Nc1cccc(C(=O)O)c1`, for which the activation is -0.3%.

Take `CC(c1ccc(N)cc1)c1cn(C)c2ccccc12` (centres undefined): the activation was -2.32%.

For `O=C(Oc1ccc(-c2nc(-c3ccccn3)no2)cc1)c1ccccc1`, the activation is 0.86%.

As to `COc1cc(/C=N/Nc2nc3ccccc3s2)ccc1O`, the activation was 11.4% (active).

Regarding `C[C@@H]1ON(C)[C@H]2C[C@H]3c4[nH]c5cccc(-c6ccc7c(c6)OCO7)c5c4CCN3C[C@@H]12`, the activation was -1.17%.

Consider `COCC(=O)N[C@@H]1C[C@@H]2O[C@@H](CO)CC[C@@H]2O[C@@H]1CCc1ccc(-c2ccccc2)cc1`, for which the activation was -2.01%.

For the molecule `COC(=O)c1ccc(/C=N/NC(=O)C(=O)N2CCCCCC2)cc1`, the activation was -0.19%.

Take `CCOc1ccc(-n2c(SCC(=O)Nc3cc(C)c(NC(=O)c4ccccc4)cc3OC)nnc2-c2cccs2)cc1`: the activation is -0.56%.

Regarding `O=C(OCC#CCSc1nnc(-c2ccco2)o1)c1ccc(F)cc1`, the activation was -1.32%.

For `CC(C)CSc1nnc(-c2cccnc2)n1Cc1ccccc1`, the activation was -1.13%.

As to `C#CCCN([C@H](C(=O)OC)C(C)C)S(=O)(=O)c1ccc(F)cc1Br`, the activation is -1.11%.

Regarding `CC1CCN(C(=O)c2ncn3c2C(=O)N[C@@H](C)C3)CC1`, the activation was -0.73%.

Consider `CCCc1cc(C(=O)Nc2ccc(Cl)cn2)cs1`, for which the activation was 7.31% (active).

Turning to `O=C(NN=Cc1ccco1)C(=O)Nc1ccc(Cl)c([N+](=O)[O-])c1`, the activation is -1.72%.

As to `O=C(Nc1ccccc1)O/N=C1\CCCCC1c1ccc([N+](=O)[O-])cc1[N+](=O)[O-]` (centres undefined), the activation is -1.35%.

In the case of `O=C(COC(=O)c1cccc(Cl)c1)NC(=O)NCc1ccccc1`, the activation is 0.2%.

`Nn1c(SCC(=O)Nc2cccc3ccccc23)nnc1-c1cc(-c2ccc(F)cc2)n[nH]1`: the activation is -1.52%.

For the molecule `CCOC(=O)c1c(NC(=O)C(C)Sc2c[nH]c3ccccc23)sc2c1CCC2` (centres undefined), the activation is 5.61% (active).

As to `Cc1cc2c(nc1C)CCCN2C`, the activation is 1.19%.

Regarding `CC(=O)N1C[C@@H](CO)[C@@H](N(C)C(=O)C(C)(C)C)C[C@H]1c1ccccc1Br`, the activation is -0.9%.

`CC(C)Nc1nnc(SCC(=O)c2c[nH]c3ccccc23)s1`: the activation is 4.15%.

With `Cn1c(NC(=O)c2ccccc2)nc2ccccc21`, the activation is 14.3% (active).

With `Cc1nc(SCC(=O)NC2CCCC2)[nH]c(=O)c1C`, the activation is 5.79% (active).

Take `COc1ccc2nc(-c3ccccn3)ccc2c1`: the activation is 8.16% (active).

As to `Cc1cc(O)c(C(=O)/C=C/c2c(F)c(F)c(F)c(F)c2F)c(=O)o1`, the activation was 8.11% (active).

Consider `N=c1c2c3c(sc2nc2n1CCCCC2)CCCC3`, for which the activation was 0.65%.

For the molecule `COc1ccc(-n2c(COc3ccc(C)cc3)nnc2SCC(=O)Nc2ccc(Oc3ccccc3)cc2)cc1`, the activation was -2.93%.

Turning to `C[C@H](C(=O)N(C)c1ccccc1)[C@@H](O)c1ccc2ccccc2c1`, the activation is 0.57%.

As to `O=C(NCc1ccccc1)[C@H]1CCCN1C(=O)[C@H]1CCCN1C(=O)N1CCOCC1`, the activation was 0.81%.

Turning to `O=C(NCc1cccnc1)c1nc(-c2cccs2)no1`, the activation is 5.95% (active).

On to `CCN(CC)CC(=O)Nc1sc2c(c1C(=O)c1ccccc1C)CCC2`, for which the activation is -0.3%.

Turning to `CC(C)CC(=O)Nc1ccc(Cc2ccncc2)cc1`, the activation was 0.36%.

For the molecule `CCC[C@H]1C(=O)CC[C@@]23CCCN2C(=O)CCC[C@@H]13`, the activation is 0.52%.

`COc1ccc(Cn2ccc3ccc(-c4ccc5ccn(Cc6ccccc6C)c5c4)cc32)cc1`: the activation was -1.83%.

Take `CCN(CC)c1nc(-c2ccccc2)cc(C(F)(F)F)c1C#N`: the activation was -1.43%.

Consider `O=C(N1CCOCC1)N(Cc1ccccc1)c1ccccn1`, for which the activation is -1.16%.

As for `COCCCNC(=O)C[C@H]1C[C@@]2(C(=O)OC)C(=C[C@H](C(C)(C)C)O[C@@H]2C)N(Cc2ccc(Cl)cc2Cl)C1=O`, the activation was 0.08%.

As for `Cc1cc(OC(=O)c2ccccc2Cl)ccc1N1C(=O)CCC1=O`, the activation is -1.68%.

Regarding `O=C(CN1CCC(NC(=O)NCc2ccccc2)CC1)Nc1ccc2c(c1)OCCO2`, the activation was -0.83%.

For `Nc1ccc2[nH]c(=S)sc2c1`, the activation was 7.75% (active).

`Cc1cccc(NC(=O)c2ccc3ccccc3n2)n1`: the activation was 9.6% (active).

Take `Clc1ccc(-n2c(COc3ccccc3)nnc2SCc2nc3ccccc3[nH]2)cc1`: the activation was -0.51%.

In the case of `O=C(COC(=O)c1ccco1)Nc1ccc(Cl)cn1`, the activation is 0.13%.

As for `COc1cccc(CN2C(=O)CCC2(C)C(=O)NC2CCCCCC2)c1` (centres undefined), the activation is -2.09%.

Turning to `O=S(=O)(c1ccc2c(c1)OCCCO2)N1CCN(S(=O)(=O)c2c(F)cccc2F)CC1`, the activation is -1.98%.

As to `CC(=O)/C(=N\Nc1ccc(Cl)cc1Cl)Sc1cccc2cccnc12`, the activation was -1.47%.

`Brc1ccc(-c2noc(-c3ccccc3)n2)o1`: the activation is 7.04% (active).

For the molecule `COC(=O)[C@H](C(C)C)N1CCc2nnn(Cc3ccc(C)cc3)c2-c2ccccc2S1(=O)=O`, the activation is -1.76%.

For the molecule `COc1ccc(-n2c(SCC(=O)Nc3ccccc3-c3ccccc3)nnc2-c2cccnc2)cc1`, the activation was -2.71%.

Turning to `COc1cccc(-c2nc3cc(C)ccc3o2)c1`, the activation was 14.7% (active).

Regarding `COc1ccc(-n2nnnc2-c2nc3ccccc3s2)cc1`, the activation was 9.22% (active).

Turning to `COc1ccc(C(=O)NCC[N+](C)(C)C)cc1`, the activation is -0.19%.

With `COC(=O)[C@]12C[C@H](CC(=O)NCc3ccccc3)C(=O)N(CCC3=CCCCC3)C1=C[C@H](C(C)C)O[C@@H]2C1CC1`, the activation is -1.01%.

As to `CCn1c(SCC(=O)NCC2CCCO2)nc2ccccc21` (centres undefined), the activation was 1.17%.

In the case of `O=[N+]([O-])c1ccc(N/N=C2/CCCCC2c2ccccn2)c([N+](=O)[O-])c1` (centres undefined), the activation is 0.53%.

Take `O=C(NC1CCCCN(Cc2ccc(Cl)cc2)C1=O)c1ccc(Br)cc1` (centres undefined): the activation is -2.55%.

For `COC(=O)c1ccc(CN2C(=O)[C@]3(OCCC=C[C@H]3C)c3c(Br)cccc32)cc1`, the activation was -3.24%.

As to `COc1cc2ccccc2cc1C(=O)Nc1ccccc1C`, the activation is 10.1% (active).

As for `CCC(=O)Nc1ccc2c(c1)C(=O)N(C)[C@H]1CC[C@H](CC(=O)NCCOC)O[C@@H]1CO2`, the activation was -0.71%.

Consider `O=C(Nc1ccccc1)N(Cc1cccnc1)Cc1ccco1`, for which the activation is -0.9%.

Take `COC[C@@H]1CCCN1c1ccc2c(c1)O[C@H](C)CCN(C1CC1)S2(=O)=O`: the activation is -0.65%.
